In PubChem BioAssay AID463173 (ICCB-Longwood Screening Facility, Harvard Medical School, 2010):
The whole screen tested about 52,000 compounds, of which about 4,300 (8.3%) were called active. No stated cut-off is given here; in the data, active means survival mostly below about 52% (no sharp cut-off); inactive means mostly above about 56%. The full list was thinned out, with actives kept by preference.

System: DeltatarO mutant
Assay: S. aureus survival, RN4220 and DeltatarO strains – OD600, teichoic acid synthesis inhibitors, primary screen (AID 463173)
Conditions: S. aureus RN4220 wild type/DeltatarO growth, OD600, 18 h, hits give low values, screened at 18.75 µg/mL (by protocol)

Compound	survival
CCOC(=O)C1(C)C=C(Nc2cccc(C)c2)C(=O)N1c1ccccc1 (configuration not stated)	15% (active)
Cc1cc(C)c(S(=O)(=O)Nc2nnc(C(F)(F)F)s2)c(C)c1	36% (active)
O=C(Cc1ccccc1)Nc1sc2c(c1C(=O)Nc1ccccc1Cl)CCCCC2	47% (inactive)
CN(C)c1ccc(/C=C/C=c2\sc3nc4ccccc4n3c2=O)cc1	102% (inactive)
CCOc1ccc(S(=O)(=O)N(CC(=O)NCCc2ccc(OC)cc2)c2ccccc2)cc1	92% (inactive)
CN(c1ccc(Cl)cc1)S(=O)(=O)c1nnc(NC(=O)c2ccco2)s1	62% (inactive)
Cc1cccc(NS(=O)(=O)c2ccc3c(c2)[C@H]2C=CC[C@H]2[C@@H](c2ccc(F)cc2)N3)c1	39% (active)
CCC(C(=O)NCc1ccccc1OC)n1nc(C)n2c(cc3sccc32)c1=O (configuration not stated)	82% (inactive)
CC(C)COC(=O)/C(C#N)=C\c1ccc(-c2ccccc2Cl)o1	67% (inactive)
COCCCNC(=O)CCCn1c(=O)c2ccccc2n(CC(=O)Nc2ccc(C)cc2Cl)c1=O	96% (inactive)
Cc1ccc(NC(=O)Cn2c(=O)c3ccccc3n3nncc23)cc1	114% (inactive)
CCCS(=O)(=O)N1CCCC(C(=O)NCCCOC)C1 (configuration not stated)	77% (inactive)
Cc1c(-c2ccc(Br)cc2)c(=O)oc2ccc(OC(=O)N3CCOCC3)cc12	86% (inactive)
CCN(C(=O)c1c(C)oc2ncnc(N3CCCCC3)c12)c1cc(C)ccc1C	95% (inactive)
CCc1ccc(-c2cn3c(n2)sc2cc(C(=O)NCCc4ccc(OC)cc4OC)ccc23)cc1	59% (inactive)
COc1ccc(CNC(=O)CCc2nnc3n(C)c(=O)c4sccc4n23)cc1	180% (inactive)
COc1ccc(OCC(=O)Nc2cccc(-c3nc4ccccc4s3)c2C)cc1	106% (inactive)
Fc1ccc(NCc2ccccc2-c2nnc(-c3ccccc3Cl)o2)cc1Cl	77% (inactive)
CCNC(=O)c1ccc(CSc2nc3cccnc3n2Cc2ccc(OC)cc2)cc1	0% (active)
CCCCOc1ccc(C(=O)NCCc2sc(-c3ccc(OC)c(OC)c3)nc2C)cc1	72% (inactive)
CCc1ccc(CNC(=O)c2cc3ccccn3n2)cc1	97% (inactive)
CCOc1ccc(Cn2nnc(C(=O)Nc3ccc(Cl)cc3)c2N)cc1	88% (inactive)
O=C(CSc1nc2ncccc2o1)Nc1cccc(C(F)(F)F)c1	-1% (active)
N#CN=C(N)CSc1nc(-c2ccccc2)cc(-c2ccccc2)c1C#N	56% (inactive)
Cc1cccc(NC(=O)c2cc3c(=O)n(Cc4ccco4)ccc3nc2C)c1	87% (inactive)

Compound	survival
O=C(CSc1nccn1Cc1ccccc1)NC1CCCC1	69% (inactive)
CCOc1ccccc1NC(=O)C1CCN(S(=O)(=O)c2cccs2)CC1	58% (inactive)
O=[N+]([O-])c1ccc(O)c(-c2ccnc3cc(-c4ccccc4)nn23)c1	20% (active)
COc1cccc(-c2cc(C(=O)N3CCN(c4ccccc4OC)CC3)no2)c1	-4% (active)
CCOc1ccc(Nc2nc(C)c(NC(=O)c3ccc(C)cc3)c(Nc3ccc(OCC)cc3)n2)cc1	123% (inactive)
CCc1ccc(CNC(=O)c2sc3ncccc3c2-n2c(C)ccc2C)cc1	0% (active)
CS(=O)(=O)N1CCN(S(=O)(=O)c2ccccc2)CC1	104% (inactive)
Cc1ccc(OCc2nc(-c3ccc(C(=O)N4CCN(c5cc(Cl)ccc5C)CC4)cc3)oc2C)cc1	76% (inactive)
Cc1cc(C)cc(OCC(=O)NCCN2CCOCC2)c1	67% (inactive)
COC(=O)c1cccc(NC(=O)c2nsc3ccccc23)c1	-1% (active)
COc1ccc(CNC(=O)CSc2ncc3c(n2)-c2ccc(Cl)cc2N(Cc2ccccc2)S3(=O)=O)cc1	49% (inactive)
CCOC(=O)c1ccccc1NC(=O)c1cc2ccc3cccnc3c2[nH]1	117% (inactive)
CC(C)(C)C1CCc2nc(NC(=O)c3cccc(Cl)c3)sc2C1 (configuration not stated)	3% (active)
CC(=O)N1CCOc2cc(S(=O)(=O)NCc3ccccc3Cl)c(C)cc21	85% (inactive)
CC(C)(C)C1CCc2c(sc(NC(=O)c3ccccc3F)c2C(=O)N2CCCCC2)C1 (configuration not stated)	-5% (active)
CCN(CC)CCNC(=O)c1c(C)oc2ncnc(N3CCOCC3)c12	130% (inactive)
O=C(Nc1ccc(Cl)c(Cl)c1)N1CCC(c2ccccc2)C1 (configuration not stated)	81% (inactive)
Cc1cc(C)cc(C(=O)N(Cc2nc(-c3ccc(Cl)cc3)no2)C(C)C)c1	14% (active)
COCCN1C(=O)c2[nH]nc(-c3ccccc3O)c2C1c1ccc(Cl)c(Cl)c1 (configuration not stated)	3% (active)
Cc1cccc(NC(=O)c2cc(-c3ccc4c(c3)OCCO4)on2)c1	69% (inactive)
CC(C)CCn1c(=O)c2sccc2n2c(CCCC(=O)NC(C)C)nnc12	96% (inactive)
CC1(C)C(=O)N(CC(=O)Nc2ccc(Cl)cc2)c2ccccc21	83% (inactive)
O=C(Nc1nnc(S(=O)(=O)Nc2ccccc2)s1)c1ccccc1Cl	52% (inactive)
Fc1ccc2[nH]c(-c3cccs3)cc2c1	54% (inactive)
CCC1CCc2c(sc(NC(=O)C3c4ccccc4Oc4ccccc43)c2C(=O)OC)C1 (configuration not stated)	72% (inactive)

Compound	survival
O=C(O)c1ccc(N2C(=O)c3[nH]nc(-c4ccccc4)c3C2c2cccc(F)c2)cc1 (configuration not stated)	92% (inactive)
COc1ccc(C(=O)Nc2nnc(S(=O)(=O)N3CCN(c4ccc(F)cc4)CC3)s2)cc1	56% (inactive)
Cc1cccc(OCCCn2c(CCNC(=O)C(C)(C)C)nc3ccccc32)c1	77% (inactive)
CCOCCCNC(=O)c1c(NC(=O)c2cc(=O)c3ccccc3o2)sc2c1CCC2	48% (inactive)
CC(=O)Nc1ccc(Nc2nc3ccc(Cl)cc3n3cnnc23)cc1	99% (inactive)
COC(=O)c1ccc(Cn2nc(-c3ccc(C)cc3)ccc2=O)cc1	133% (inactive)
Cc1nc(CC(=O)Nc2ccc(C(N)=O)cc2)cs1	49% (inactive)
O=C(Nc1ccc(-c2nc3cc(NC(=O)c4ccccc4F)ccc3o2)cc1)c1ccccc1F	90% (inactive)
COc1ccc(N(C(=O)COc2c(C)cccc2C)S(=O)(=O)c2ccc(Cl)cc2)cc1	73% (inactive)
COc1ccc(CCNC(=O)CSc2nc(-c3ccc(F)cc3)cc(C(F)(F)F)n2)cc1OC	77% (inactive)
COCCNC(=O)c1ccc(-n2c(-c3ccccc3)cc3c2CCCCC3)cc1	110% (inactive)
COc1cc(C)ccc1OCCSc1nc2ccc(NC(=O)c3ccco3)cc2s1	62% (inactive)
Cc1ccc(CNC(=O)c2sc3ncnc(N(C)C4CCCCC4)c3c2C)cc1	91% (inactive)
C=CCn1c(Br)nc2c1c(=O)n(C)c(=O)n2C	73% (inactive)
CCCS(=O)(=O)N1CC(=O)N(c2cccc(Cl)c2C)C(C)(C(=O)NC2CCCC2)C1 (configuration not stated)	99% (inactive)
COc1cccc(NC(=O)c2cn(C3CCCCC3)c(=O)c3c2c2ccccc2n3C)c1	75% (inactive)
COc1ccc(-c2noc(CNC(=O)c3cc(OC)c(OC)c(OC)c3)n2)cc1	55% (inactive)
Cc1ccc(Cl)cc1NC(=O)NCc1cccn1Cc1ccc(F)cc1	104% (inactive)
Cc1cc(Br)ccc1NC(=O)c1ccc(NS(=O)(=O)c2c(C)noc2C)cc1	59% (inactive)
O=CN1CCN(S(=O)(=O)c2ccc(S(=O)(=O)NC3CC3)cc2)CC1	72% (inactive)
CC(C)CCN(Cc1ccco1)C(=O)c1cc2c(Cl)nc3ccccc3c2s1	68% (inactive)
CCOc1ccc(NC(=O)c2ccc3c(c2)CCN3S(=O)(=O)CC)cc1	48% (inactive)
Cc1nc2ccn(Cc3cccs3)c(=O)c2cc1C(=O)NCc1ccccc1	78% (inactive)
Cc1ccc(Cl)cc1NC(=O)CN1C(=O)COc2ccc(S(=O)(=O)N3CCOCC3)cc21	101% (inactive)
O=C1CCSc2ccc(S(=O)(=O)Nc3cccc(C(F)(F)F)c3)cc2N1	-2% (active)

Compound	survival
CC(=O)c1cccc(Nc2cc(C)nc3nc(-c4ccccc4C)nn23)c1	90% (inactive)
Cc1cccc(Cn2cc(S(=O)(=O)c3ccccc3)c(=O)c3cc(F)c(N4CCOCC4)cc32)c1	72% (inactive)
CCOC(=O)COc1ccc([N+](=O)[O-])cc1-c1ccnc2cc(-c3ccc(Cl)cc3)nn12	89% (inactive)
CCc1ccccc1NC(=O)CSc1nnc(COc2ccccc2Cl)o1	66% (inactive)
COc1ccc(-c2nnn(CC(=O)N(CC(=O)NCc3ccccc3)c3ccc4c(c3)OCCO4)n2)cc1OC	69% (inactive)
CCOC(=O)C1CCCN(S(=O)(=O)c2cc3c4c(c2)CC(=O)N4CCC3)C1 (configuration not stated)	93% (inactive)
COc1cccc2c1Oc1ncccc1N(C(=O)CCC(=O)NCc1ccc(C)cc1)C2	81% (inactive)
O=C(CN1C(=O)COc2ccc(S(=O)(=O)Nc3ccccc3)cc21)Nc1cccc(Cl)c1	96% (inactive)
O=C(NC1CCCCC1)c1ccc(CSc2nc3cccnc3n2Cc2ccccc2)cc1	102% (inactive)
c1ccc(CN2CCCN(c3nc4c(c(NCCN5CCOCC5)n3)CCCC4)CC2)cc1	103% (inactive)
Cc1nc2c(cnn2-c2ccccc2)c(=O)n1-c1ccccc1	73% (inactive)
CC(C)c1ccc(S(=O)(=O)Nc2ccc(O)c(Sc3nc4ccccc4s3)c2)cc1	1% (active)
COc1ccc(CCNC(=O)Cn2ncc3c(=O)oc4ccccc4c32)c(OC)c1	89% (inactive)
CCOc1ccc(S(=O)(=O)NCCc2sc3nc(-c4ccc(C)cc4)nn3c2C)cc1	109% (inactive)
CCOC(=O)c1ccc(NC(=O)Cc2coc3cc(C)cc(C)c23)cc1	60% (inactive)
Cc1cccc(N2CCN(C(=O)c3cc4c(=O)n(C)c5ccccc5c4s3)CC2)c1C	47% (active)
Cc1ccc(Nc2nc3ccc(C)cc3nc2-n2nc(C)cc2C)c(C)c1	81% (inactive)
CCOc1ccc(Cn2nnc3c(=O)[nH]c(C4CCN(C(=O)c5ccccc5)CC4)nc32)cc1	4% (active)
CCOc1ccccc1NC(=O)c1c(NC(=O)c2cccc(C)c2)sc2c1CCC2	74% (inactive)
Cc1cc(C)c(S(=O)(=O)NCC(c2ccc(N(C)C)cc2)N2CCOCC2)c(C)c1 (configuration not stated)	69% (inactive)
CC(C)OCCCN1C(=O)c2[nH]nc(-c3ccccc3O)c2C1c1ccc(OCc2ccccc2)cc1 (configuration not stated)	28% (active)
Cc1ccc(CCNC(=O)c2ccc3c(Cl)c4c(nc3c2)CCCC4)cc1	61% (inactive)
